This is a sample that favours compounds with a hit; in the whole collection about 19% have one here.
ELG1 DNA repair: inhibitors of ELG1-dependent DNA repair in HEK293T cells; HEK293T ELG1-luciferase reporter, luminescence, 16 h; DNA damage induced by 5-fluorouridine; Potency, µM (top dose mostly 46.1 µM), inactives show top-dose activity change, negative = inhibition, actives largely listed as inhibitors; 330,000 compounds, 2.3% hits; AID 504467; further: potency means the concentration at half of the fitted maximal effect; nearly all actives have a fitted effect of over 55% in size
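Cells (2,000 per well) received 5-fluorouridine plus test compound or DMSO and were incubated 16 hr at 37 °C, 5% CO2. Luciferase activity was read by luminescence 30 min after ONE-Glo addition; signal suppression marked inhibition of damage-induced ELG1 function.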
IL-1B inflam inh: inflammasome signaling inhibition, IL-1 beta readout; activity change, % at 57.5 µM; 360,000 compounds, 4.7% hits; AID 743279; THP-1 LPS/ATP IL-1B secretion, AlphaLISA, 16 h; hits give low values; in the data active means activity change below about -50%; inconclusive means mostly about -30% to -49%
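THP-1 cells pretreated 1 hr with compounds (up to 57.5 uM final), then stimulated with LPS (250 ng/mL final) plus ATP (1.25 mM final); secreted IL-1B measured by AlphaLISA after 16 hr, decreased signal indicating inhibition.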
TDP1 cell noCPT: qHTS for Inhibitors of human tyrosyl-DNA phosphodiesterase 1 (TDP1): qHTS in cells in absence of CPT. AID 686978, 2013. 420,000 compounds, 15% hits. DT40 Tdp1-/- hTDP1 cells, no CPT, ATP luminescence, 48 h. Potency, µM (doses to about 46.2 µM), for the others: top-dose activity change, negative = growth inhibition, actives largely listed as inhibitors; further: potency means the concentration at half of the fitted maximal effect; nearly all actives have a fitted effect of over 55% in size
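A cellular qHTS used chicken DT40 cells lacking endogenous Tdp1 but carrying stably transfected human TDP1. Compounds were applied without camptothecin, and cell growth kinetics were judged by ATP-dependent luminescence after ≥48 hr.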
HT1080 IDH1KD tx: toxicity to HT-1080 IDH1 knockdown cells (counter line) | HT-1080 IDH1 knockdown viability, ATP luminescence, 48 h | Potency, µM (highest dose often 46.1 µM), without a hit: at the highest dose activity, negative = toxicity, usual class: cytotoxic | 360,000 compounds, 2% hits;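 further: potency means the concentration at half of the fitted maximal effect; 0% = DMSO wells and -100% = cell-free medium wells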
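CellTiter-Glo luminescence after 48 h compound exposure at 37 degrees C of IDH1-knockdown HT-1080 cells in 5% FBS RPMI. %Activity scaled between DMSO wells and cell-free media wells, with curves fitted and assigned curve classes.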
HT1080NT lethal: kills 2HG-producing HT-1080-NT fibrosarcoma cells; Potency, µM (titrated, usually from 46.1 µM), for inactives: at the highest dose activity, negative = less viability, hits mostly cytotoxic; 360,000 compounds, 1.6% hits; HT-1080-NT fibrosarcoma viability, CellTiter-Glo ATP luminescence, 48 h; AID 686970;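 further: NT is the 2HG producing partner of a matched IDH1 knockdown line; potency means the concentration at half of the fitted maximal effect; 0% = DMSO-treated cells and -100% = media-only wells without cells; nearly all actives have a fitted effect of over 55% in size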
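Viability by CellTiter-Glo luminescence after 48 h compound exposure at 37C of HT-1080-NT cells (750/well, RPMI, 5% FBS). % activity scaled between DMSO wells and medium-only wells, then curve-fitted and categorized by curve class.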
DT40 TDP1 CPT: growth inhibition of DT40 Tdp1-/-;hTDP1 cells with camptothecin (screen for TDP1 inhibitors). chicken DT40 Tdp1-/-;hTDP1 cells + 20 nM CPT, ATP luminescence, 48 h. Potency, µM (doses to about 46.2 µM), for inactives: at the highest dose activity change, negative = growth inhibition, actives largely listed as inhibitors. 420,000 compounds, 12% hits. AID 686979; further: potency means the concentration at half of the fitted maximal effect; nearly all actives have a fitted effect of over 55% in size
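Cell growth measured by CellTiter-Glo luminescence after a minimum 48 h, 37 C compound exposure with 20 nM CPT in Tdp1-knockout DT40 cells stably expressing hTDP1, seeded 400/well; qHTS titration format.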
Starred values were filed as active, the others as inactive; ? = inconclusive; · = not tested or not shown. Unless noted, the call rests on the fitted dose curve; in most records, active means well fitted curve in the direction sought with a large enough effect; inconclusive means small, poorly fitted or top-dose-only effect, or another doubt; inactive means no such curve, though single readings can be large; an effect the other way counts as inactive or inconclusive. Unless noted, on the % scale 0 is the no-effect control and ±100 the full control effect.

SMILES	ELG1 DNA repair	IL-1B inflam inh	TDP1 cell noCPT	HT1080 IDH1KD tx	HT1080NT lethal	DT40 TDP1 CPT
CC1CCN(S(=O)(=O)c2ccc(NC(=O)Cn3nnc(-c4ccccc4F)n3)cc2)CC1	-2%	-27	?	?	20µM*	-29%
CCOc1ccc(NC(=O)C2CCCN(c3ccc(Sc4ccc(C)cc4)nn3)C2)cc1 (centres undefined)	·	·	-21%	·	·	-14%
Cc1c(C(=O)NCc2ccc(C(C)C)cc2)sc(=O)n1Cc1cccc(F)c1	·	-3	?	?	-18%	?
COc1ccc(C(=O)Oc2ccc(N(C)S(=O)(=O)c3ccccc3)cc2)cc1[N+](=O)[O-]	3%	4	-18%	3%	4%	-18%
CC(=O)Oc1c(Cl)c(N2CCOCC2)c(OC(C)=O)c2ccccc12	?	63	16µM*	0%	-4%	21µM*
Cc1cc(OCc2cc(C(=O)N(Cc3nccn3C)C(C)C)no2)cc(C)c1Cl	20%	?	6.5µM*	?	?	16µM*
Clc1ccccc1/C=N/NC1=Nc2cccc3cccc1c23	?	-20	?	?	?	?
CCOc1ccc(CNC(=O)c2sc3ncnc(N(C)C4CCCCC4)c3c2C)cc1	·	·	?	·	·	16µM*
CCCn1c(C)cc(C(=O)CN2C(=O)c3ccccc3S2(=O)=O)c1C	·	6	9.2µM*	0%	-2%	?
Cc1ccnn1CC(=O)N/N=C/c1ccc([N+](=O)[O-])s1	13µM*	30	23µM*	-21%	?	26µM*
Clc1cccc2c1Sc1ccccc1CC2N1CCNCC1 (centres undefined)	?	·	18µM*	18µM*	23µM*	18µM*
Cc1ccccc1OCC(=O)Nc1cccc(N(C)S(C)(=O)=O)c1	?	9	-29%	13%	2%	-22%
CCC(C)c1ccccc1NC(=O)COC(=O)C1=COCCO1 (centres undefined)	12%	26	-19%	3%	14%	9%
O=C(Cc1ccc(NC(=O)C2CCN(C(=O)CCc3ccccc3)CC2)cc1)Nc1ccc(C(=O)N2CCOCC2)cc1	·	22	16µM*	4%	4%	?
CC(CCc1ccccc1)NC(=O)Cn1c(=O)nc(-c2ccccc2F)c2cc(Cl)ccc21 (centres undefined)	·	·	-26%	·	·	-8%
CCCc1cc(=O)oc2cc(OCC(=O)NC3CCN(Cc4ccccc4)CC3)ccc12	1%	3	-4%	13%	3%	-23%
Nc1ccc2c(c1)C(=NO)c1cc([N+](=O)[O-])ccc1-2	·	-73*	2.1µM*	?	-16%	0.58µM*
CC(C)(C)c1ccc(OCCNC(=S)Nc2ccccc2)cc1	-17%	-107*	5.8µM*	16µM*	?	2.9µM*
Cc1ccc(NCc2nnc(SCC(=O)c3ccccc3)n2Cc2ccco2)c(C)c1	0%	-11	16µM*	-9%	-4%	?
Cc1ccc(C)c(Nc2nn3c(=O)c4ccc(C(=O)N(C)Cc5ccccc5)cc4nc3s2)c1	·	·	21µM*	·	·	9.2µM*
Cc1ccc([N+](=O)[O-])cc1S(=O)(=O)N1CCN(C)CC1	6%	20	3%	-22%	4%	14%
Cc1noc(C)c1C(=O)N(C)C[C@@H]1OCc2ccccc2-c2c(n(C)c3ccccc23)C(=O)N([C@H](C)CO)C[C@H]1C	·	9	18µM*	-10%	-4%	?
COc1ccc(C(=O)c2c(N)c(-c3nc(-c4ccc(OC)cc4)cs3)c3ccccn23)cc1	·	·	-26%	·	·	-1%
O=C(c1ccc(CS(=O)c2ccccc2Cl)o1)N1CCN(c2cccc(Cl)c2)CC1 (centres undefined)	·	·	0.52µM*	·	·	0.26µM*
O=C(Cn1cnc2c(NC(=O)OCc3ccccc3)ncnc21)NCCN1CCOCC1	?	18	-7%	1%	14%	-10%
SMILES	ELG1 DNA repair	IL-1B inflam inh	TDP1 cell noCPT	HT1080 IDH1KD tx	HT1080NT lethal	DT40 TDP1 CPT
COc1ccc(NC(=O)CSc2c(C(C)C)cnc3c2c(=O)n(C)c(=O)n3C)c(OC)c1	·	·	23µM*	·	·	23µM*
Cn1cc(-c2nc3cnc(N4CCOCC4)nc3n(C3CC3)c2=O)c2ccccc21	·	·	-6%	·	·	-4%
COc1ccc(-c2nc3cnc(N4CCNCC4)nc3n(-c3ccccc3)c2=O)cc1	·	·	15µM*	·	·	21µM*
COc1cccc(-c2csc(N3CCN(CC(=O)NNC(=O)c4ccco4)CC3)n2)c1	-12%	-5	?	2%	4%	?
CC(=O)C1=C(C)NC(SCC(=O)c2ccccc2)=C(C#N)C1CC(C)C (centres undefined)	-5%	-7	16µM*	-7%	-6%	?
CCCc1nc2ccc(C)cn2c1Cc1ccccc1	·	33	?	-13%	0%	?
C=CCSC(=C(C#N)C#N)c1cc2c([nH]1)CCCC2	?	-115*	12µM*	16µM*	16µM*	10µM*
Cc1nn(CCCC(=O)NCc2ccccc2)c(=O)c2cc3sccc3n12	·	·	-27%	·	·	1%
C/C(=N\NC(=O)Cc1cccn1C)c1ccc2ccccc2c1	?	-61*	?	-15%	-15%	?
CC(=O)Nc1ccccc1OC(C)C(=O)N1CC(C)CC(C)C1 (centres undefined)	?	7	21µM*	18%	3%	?
CC1=C(C(=O)N(C(C)C)C(C)C)CC(CC(=O)NCCc2ccccn2)C(=O)N1Cc1ccc(F)cc1 (centres undefined)	·	-26	1%	12%	14%	1%
